The source of these data is PubChem BioAssay.

Structures are written as SMILES.

Chain of Neurogenic locus notch homolog protein 3 (Homo sapiens) (Q9UM47 whole entry, looked up): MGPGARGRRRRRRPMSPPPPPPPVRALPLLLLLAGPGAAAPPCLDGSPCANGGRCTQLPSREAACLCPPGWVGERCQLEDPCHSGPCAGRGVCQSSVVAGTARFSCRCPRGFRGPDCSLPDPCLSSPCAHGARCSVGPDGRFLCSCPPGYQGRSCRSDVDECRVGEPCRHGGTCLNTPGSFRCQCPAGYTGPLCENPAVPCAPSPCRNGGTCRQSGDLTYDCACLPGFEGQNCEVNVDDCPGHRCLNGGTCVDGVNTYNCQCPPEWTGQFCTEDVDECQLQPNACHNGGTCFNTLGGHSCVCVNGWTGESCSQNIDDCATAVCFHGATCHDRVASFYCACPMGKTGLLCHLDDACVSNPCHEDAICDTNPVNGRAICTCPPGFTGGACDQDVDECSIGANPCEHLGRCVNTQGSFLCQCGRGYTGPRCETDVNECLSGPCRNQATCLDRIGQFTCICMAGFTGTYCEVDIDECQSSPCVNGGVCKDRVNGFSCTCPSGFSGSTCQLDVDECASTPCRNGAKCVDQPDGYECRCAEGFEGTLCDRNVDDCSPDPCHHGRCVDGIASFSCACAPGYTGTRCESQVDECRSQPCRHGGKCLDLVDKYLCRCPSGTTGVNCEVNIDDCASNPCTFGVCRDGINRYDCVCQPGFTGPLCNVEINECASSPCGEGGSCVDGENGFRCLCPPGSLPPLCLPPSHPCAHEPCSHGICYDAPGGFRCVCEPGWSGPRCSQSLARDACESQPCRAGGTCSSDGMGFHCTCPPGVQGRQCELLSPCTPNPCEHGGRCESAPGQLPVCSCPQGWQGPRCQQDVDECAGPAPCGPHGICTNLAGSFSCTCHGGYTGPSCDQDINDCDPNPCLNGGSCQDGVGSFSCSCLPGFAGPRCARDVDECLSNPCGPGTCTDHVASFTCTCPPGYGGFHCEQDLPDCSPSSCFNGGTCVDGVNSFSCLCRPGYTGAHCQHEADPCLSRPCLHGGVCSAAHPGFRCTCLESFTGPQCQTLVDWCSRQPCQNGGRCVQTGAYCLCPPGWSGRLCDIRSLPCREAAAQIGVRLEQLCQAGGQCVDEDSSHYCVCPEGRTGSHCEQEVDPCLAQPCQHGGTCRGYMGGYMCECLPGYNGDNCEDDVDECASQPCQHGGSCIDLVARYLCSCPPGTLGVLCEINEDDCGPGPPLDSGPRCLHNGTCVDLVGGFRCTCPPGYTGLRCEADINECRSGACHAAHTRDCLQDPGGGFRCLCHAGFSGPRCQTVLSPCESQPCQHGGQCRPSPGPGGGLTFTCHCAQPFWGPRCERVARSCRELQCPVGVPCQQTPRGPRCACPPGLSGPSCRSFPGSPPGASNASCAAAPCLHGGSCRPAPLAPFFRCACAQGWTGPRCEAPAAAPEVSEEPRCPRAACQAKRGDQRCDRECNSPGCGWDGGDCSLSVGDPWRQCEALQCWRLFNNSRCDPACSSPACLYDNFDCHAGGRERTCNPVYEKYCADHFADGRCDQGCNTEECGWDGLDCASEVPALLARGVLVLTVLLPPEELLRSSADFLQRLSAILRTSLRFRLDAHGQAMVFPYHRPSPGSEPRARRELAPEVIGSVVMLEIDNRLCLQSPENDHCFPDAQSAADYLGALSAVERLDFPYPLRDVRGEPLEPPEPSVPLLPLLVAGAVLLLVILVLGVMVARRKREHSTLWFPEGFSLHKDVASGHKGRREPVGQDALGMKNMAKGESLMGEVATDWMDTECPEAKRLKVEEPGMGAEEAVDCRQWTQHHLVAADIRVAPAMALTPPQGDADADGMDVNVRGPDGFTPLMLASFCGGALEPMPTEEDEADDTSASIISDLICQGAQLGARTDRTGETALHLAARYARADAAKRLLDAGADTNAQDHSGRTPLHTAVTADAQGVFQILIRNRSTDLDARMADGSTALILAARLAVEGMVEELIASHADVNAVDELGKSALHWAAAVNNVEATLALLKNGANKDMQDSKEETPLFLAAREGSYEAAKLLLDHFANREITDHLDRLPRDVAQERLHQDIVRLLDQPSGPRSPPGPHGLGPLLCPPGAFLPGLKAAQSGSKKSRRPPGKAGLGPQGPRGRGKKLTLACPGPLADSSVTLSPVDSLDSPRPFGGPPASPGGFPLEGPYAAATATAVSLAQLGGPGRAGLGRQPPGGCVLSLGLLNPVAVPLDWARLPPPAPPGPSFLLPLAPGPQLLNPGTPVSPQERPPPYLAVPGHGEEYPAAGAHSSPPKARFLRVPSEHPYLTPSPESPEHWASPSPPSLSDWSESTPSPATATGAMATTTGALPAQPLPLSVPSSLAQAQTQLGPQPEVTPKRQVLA

For the first assay, the system named is Noggin (protein binding on small-molecule microarray). Briefly: Noggin binders on small-molecule microarray, primary screen, biochemical, 635/667 nm fluorescence (AID 1095).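 Note: score merges 667 nm feature fluorescence with signal to noise over triplicate slides.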 As to conditions: 635 nm fluorescence, higher = more signal.
In the case of `O=C1[C@H]2[C@H]3[C@H](O)[C@H](O)CC(=NOCc4ccccc4)[C@@H]3CC[C@H]2C(=O)N1Cc1ccc2c(c1)OCO2`, the composite z-score was found to be 0.297.

In turn, `COC(=O)CC=C[C@@H](C)[C@@H](C=NO[C@@H]1O[C@H](COC(C)=O)[C@@H](OC(C)=O)[C@H](OC(C)=O)[C@H]1OC(C)=O)OC` yielded a composite z-score of 0.27.

With `COc1cccc([C@H]2Oc3ccc(OC)cc3C(=NOC[C@@H](O)[C@H]3O[C@@H]4OC(C)(C)O[C@@H]4[C@H]3O)[C@@H]2O)c1`, the composite z-score was determined as 0.449.

Compound `O=C1C[C@@H](O)[C@@H](O)[C@@H]2[C@@H]3C(=O)N(Cc4ccccc4)C(=O)[C@@H]3CC[C@@H]12` returned a composite z-score of 0.45.

Take `CO[C@H]1COC(=O)CC=C[C@@H](C)[C@H](OC)COC(=O)CCC[C@@H]1C`: the composite z-score is 0.978.

`CCN1C(=O)[C@H]2[C@H]3[C@H](O)[C@H](O)CC(=NNC(=O)OCc4ccc(OC)cc4)[C@@H]3CC[C@H]2C1=O` registered a composite z-score of 0.51.

Another assay concerns the target Neurogenic locus notch homolog protein 3 (Homo sapiens) (UniProt Q9UM47). Briefly: NOTCH3 binders on small-molecule microarray, primary screen, biochemical, 635/667 nm fluorescence (AID 1096). As to conditions: NOTCH3 binding, 635 nm fluorescence, higher = more signal.
The compound `O=C1CCCC(C2=CCCCC2=O)C1` (configuration not stated) returned a composite z-score of 0.0934.

Take `Cn1c(=O)n2n(c1=O)[C@H]1[C@H](O)[C@@H]3O[C@@H]3C(=NOCc3ccccc3)[C@H]1CC2`: the composite z-score amounted to 0.525.

Turning to `CO[C@H](C1CCCCC1)[C@H](C)C=CCC(=O)OCCCc1ccccc1`, the composite z-score was -0.226.

`COC(=O)[C@H](C)NC(=O)CCC1CC(OC(=O)NCc2ccc3c(c2)OCO3)CC2(CCCC(COC(=O)NCC(c3ccccc3)c3ccccc3)O2)O1` (some centres not stated) returned a composite z-score of 1.06.

Compound `O=c1n(-c2ccccc2)c(=O)n2n1CC[C@@H]1C(=NOCc3ccccc3)[C@H]3O[C@H]3[C@@H](O)[C@@H]12` returned a composite z-score of 0.116.

With `COC(=O)[C@H]1[C@@H](O)[C@@]2(O)c3ccccc3O[C@@]2(c2ccccc2)[C@@H]1c1ccccc1`, the composite z-score was -0.104.

With `COC(=O)CC=C[C@@H](C)[C@@H](C=NOC(C)CN1CCCc2nc(C)c(C)cc21)OC` (some centres not stated), the composite z-score was found to be 0.625.

The compound `COC(=O)[C@H](C)NC(=O)CCC1CC(OC(=O)NCCc2ccc(F)cc2)CC2(CCCC(COC(=O)NCc3cccc(C(F)(F)F)c3)O2)O1` (some centres not stated) returned a composite z-score of 0.581.

In turn, `Cc1ccc(S(=O)(=O)N[C@H]2COC(=O)CC=C[C@H](C)[C@@H](NS(=O)(=O)c3ccc(C)cc3)COC(=O)CC=C[C@@H]2C)cc1` showed a composite z-score of 0.321.

As to `CON=C1[C@H]2CCn3c(=O)n(-c4ccccc4)c(=O)n3[C@H]2[C@H](O)[C@@H]2O[C@H]12`, the composite z-score was 0.646.

`C#CCCCON=C1C[C@@H](O)[C@@H](O)[C@@H]2[C@@H]3C(=O)N(C(C)(C)C)C(=O)[C@@H]3CC[C@@H]12` displayed a composite z-score of -1.07.

`CO[C@H]1COC(=O)CC=C[C@@H](C)[C@H](NS(=O)(=O)c2ccc(C)cc2)COC(=O)CCC[C@@H]1C`: the composite z-score amounted to 0.77.

With `COc1ccc(COC(=O)NN=C2C[C@@H](O)[C@@H](O)[C@@H]3[C@@H]4C(=O)N(c5ccc(F)cc5F)C(=O)[C@@H]4CC[C@H]23)cc1`, the composite z-score is -0.425.

In turn, `COc1ccc(O[C@H]2C=C[C@@H](c3ccccc3)O[C@@H]2COC(=O)CCC(C)=NOC[C@@H](O)[C@H]2O[C@@H]3OC(C)(C)O[C@@H]3[C@H]2O)cc1` displayed a composite z-score of 0.763.

For `CO[C@H]1COC(=O)CC=C[C@H](C)[C@@H](OC)COC(=O)[C@H](C)COC(=O)CC=C[C@@H]1C`, the composite z-score was -0.292.

For the compound `CCOC(=O)C1=NO[C@]2(C=C(Br)C3(OCCCO3)[C@H]3O[C@H]32)C1`, the composite z-score was -0.862.

As for `Cc1cc2c(nc1C)CCCCN2CC(C)ON=C1[C@H]2CCn3c(=O)n(-c4ccccc4)c(=O)n3[C@H]2[C@H](O)[C@@H]2O[C@H]12` (some centres not stated), the composite z-score was found to be 0.258.

In turn, `COc1ccc(O[C@H]2C=C[C@@H](c3ccccc3)O[C@@H]2COC(=O)CCC(C)=NO[C@@H]2O[C@H](COC(C)=O)[C@@H](OC(C)=O)[C@H](OC(C)=O)[C@H]2OC(C)=O)cc1` gave a composite z-score of 1.1.

In turn, `Cc1cc2c(c(=O)o1)[C@@H](O)[C@H]1O[C@H]1C2=O` returned a composite z-score of 0.482.

`CCOC(=O)CCN1C(=O)[C@H]2[C@H]3[C@H](O)[C@H](O)CC(=NNC(=O)OCc4ccccc4)[C@@H]3CC[C@H]2C1=O` showed a composite z-score of 1.01.

For `O=C1[C@H]2[C@H]3[C@H](O)[C@H](O)CC(=NOC[C@@H](O)COCc4ccco4)[C@@H]3CC[C@H]2C(=O)N1C[C@@H]1CCCO1`, the composite z-score came out at 0.395.

In turn, `CC(C)CON=C1C[C@@H](O)[C@@H](O)[C@@H]2[C@@H]3C(=O)N(C[C@@H]4CCCO4)C(=O)[C@@H]3CC[C@@H]12` displayed a composite z-score of -0.435.

`CON=Cc1ccc(C(=O)N2[C@H](c3ccc(C)cc3)[C@@H](C)CC[C@H]2C(=O)OC)cc1` returned a composite z-score of 0.772.

`C[C@@H](c1ccccc1)N1C(=O)[C@H]2[C@H]3[C@H](O)[C@H](O)CC(=O)[C@H]3CC[C@H]2C1=O`: the composite z-score stood at 0.521.

Take `CC(C)CON=C1C[C@@H](O)[C@@H](O)[C@@H]2[C@@H]3C(=O)N(Cc4ccc5c(c4)OCO5)C(=O)[C@@H]3CC[C@H]12`: the composite z-score was determined as 0.846.

`CCN1C(=O)[C@H]2[C@H]3[C@H](O)[C@H](O)CC(=NOCC(C)C)[C@@H]3CC[C@H]2C1=O` showed a composite z-score of 1.12.

As for `CC(C)=NO[C@H](C)c1cn([C@H](CO)Cc2ccccc2)nn1`, the composite z-score was 0.104.

Compound `CCCNC(=O)OC[C@H]1O[C@H](c2ccccc2)C=C[C@@H]1Oc1ccc(OC)cc1` showed a composite z-score of -0.124.

For the compound `C[C@@H]1CC[C@H]2C(=O)O[C@@H](Cc3ccccc3)CN2[C@H]1c1ccc(Br)cc1`, the composite z-score is 0.22.

Compound `COc1ccc(O[C@H]2C=C[C@@H](c3ccccc3)O[C@@H]2CON=C(C)CCC(=O)OC[C@H]2O[C@H](c3ccccc3)C=C[C@@H]2Oc2ccc(OC)cc2)cc1` showed a composite z-score of 0.0708.

On to `O=C1[C@H]2[C@H]3[C@H](O)[C@H](O)CC(=NOCc4ccccc4)[C@@H]3CC[C@H]2C(=O)N1Cc1ccc2c(c1)OCO2`, for which the composite z-score turned out to be 0.428.

As for `COC(=O)CC=C[C@@H](C)[C@@H](C=NO[C@@H]1O[C@H](COC(C)=O)[C@@H](OC(C)=O)[C@H](OC(C)=O)[C@H]1OC(C)=O)OC`, the composite z-score is -0.297.

For `COc1cccc([C@H]2Oc3ccc(OC)cc3C(=NOC[C@@H](O)[C@H]3O[C@@H]4OC(C)(C)O[C@@H]4[C@H]3O)[C@@H]2O)c1`, the composite z-score amounted to 0.456.

`O=C1C[C@@H](O)[C@@H](O)[C@@H]2[C@@H]3C(=O)N(Cc4ccccc4)C(=O)[C@@H]3CC[C@@H]12`: the composite z-score came out at 0.618.

As to `CO[C@H]1COC(=O)CC=C[C@@H](C)[C@H](OC)COC(=O)CCC[C@@H]1C`, the composite z-score was determined as 0.288.

`CCN1C(=O)[C@H]2[C@H]3[C@H](O)[C@H](O)CC(=NNC(=O)OCc4ccc(OC)cc4)[C@@H]3CC[C@H]2C1=O` came in with a composite z-score of -0.428.
